# Laboratory results reported in PubChem BioAssay.
# Unmarked numbers belong to inactive results. For part of these data: Measured potencies and affinities stand elsewhere. Calls of active or inactive are those of the source.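 Rule for the calls, unless noted: active = primary screen active and over 50% activation in each of two duplicate runs; inactive = the rest.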
# Tests used:
# [1] = tested on: TRPC4 beta (transient receptor potential cation channel C4), mouse; test: activators of mouse TRPC4 channel, confirmation, cell-based, Fluo4 calcium, HEK293 TRPC4beta/mu-opioid, duplicates, 10 µM (AID 2426;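 active = fluorescence ratio normalized to control raised more than 50% in primary screen plus both repeat runs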); settings: Fluo4 calcium fluorescence, at 10 µM; stronger effect = higher value
# [2] = tested on: transient receptor potential cation channel C4 beta (TRPC4), mouse; test: activators of mouse TRPC4 channel, confirmation, cell-based, second round, Fluo4, HEK293 TRPC4beta/mu-opioid, 1 µM (AID 2461); settings: Fluo4 calcium fluorescence, at 1 µM; stronger effect = higher value
# [3] = tested on: TRPC4 (transient receptor potential cation channel C4 beta), mouse; test: positive allosteric modulators of mouse TRPC4, confirmation, cell-based, second round, Fluo-4, HEK293 TRPC4beta/mu-opioid, 1 µM (AID 2554;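 active = primary screen hit whose fluorescence ratio, in both repeats, exceeds the weak agonist control mean by 3 SD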); settings: DAMGO EC20, Fluo-4 calcium flux, at 1 µM; stronger effect = higher value
# [4] = tested on: TRPC4 beta (transient receptor potential cation channel C4), mouse; test: positive allosteric modulators of mouse TRPC4, confirmation, cell-based, Fluo-4, HEK293 TRPC4beta/mu-opioid (AID 2555;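 active = primary screen hit whose calcium fluorescence ratio, in both repeats, exceeds the weak agonist control mean by 3 SD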); settings: DAMGO EC20, Fluo-4 calcium flux, at 10 µM; stronger effect = higher value
# [5] = molecular target: Short transient receptor potential channel 4 (Mus musculus) (UniProt Q9QUQ5); test: inhibitors of mouse TRPC4 channel, confirmation, cell-based, Fluo4, HEK293 TRPC4beta/mu-opioid (AID 2636;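 active = calcium signal cut by more than 3 SD below the full-agonist control yet still positive, in both repeats and the earlier primary screen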); settings: DAMGO, Fluo4 calcium flux, at 10 µM; stronger effect = higher value
# [6] = molecular target: Short transient receptor potential channel 4 (Mus musculus) (UniProt Q9QUQ5); test: inhibitors of mouse TRPC4 channel, confirmation, cell-based, second round, Fluo4, HEK293 TRPC4beta/mu-opioid, 1 µM (AID 2637;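 active = calcium signal ratio cut to more than 3 SD under the fully stimulated control mean yet still positive, in both repeats and the primary screen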); settings: Fluo4 calcium flux, DAMGO, at 1 µM; stronger effect = higher value
# [7] = molecular target: Short transient receptor potential channel 4 (Mus musculus) (UniProt Q9QUQ5); test: mouse TRPC4 channel activators, dose response, cell-based, HEK293 TRPC4/mu-opioid, Fluo-4 calcium (AID 434937;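 active = primary screen activator hit with a dose response curve and TRPC4 channel activation at any tested dose; inactive = no activation, no dose response, or not a primary hit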)
# [8] = molecular target: Short transient receptor potential channel 4 (Mus musculus) (UniProt Q9QUQ5); test: TRPC4 positive allosteric modulators, dose response, cell-based, HEK293 TRPC4/mu-opioid, Fluo-4 calcium, EC20 DAMGO (AID 434941;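 active = earlier screen potentiator hit that boosts the TRPC4 ion channel at some dose, with a dose response; inactive = no potentiation, no dose response, or not a prior hit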;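 note: calcium entry triggered by an EC20 dose of DAMGO at the co-expressed mu-opioid receptor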)
# [9] = molecular target: Short transient receptor potential channel 4 (Mus musculus) (UniProt Q9QUQ5); test: mouse TRPC4 channel inhibitors, dose response, cell-based, HEK293 TRPC4/mu-opioid, Fluo-4 calcium (AID 434942;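 active = primary screen inhibitor hit that blocks the TRPC4 channel at some tested dose, yielding a dose curve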)
# [10] = molecular target: Short transient receptor potential channel 6 (Mus musculus) (UniProt Q61143); test: inhibition of mouse TRPC6 channel, confirmation, selectivity assay for TRPC4 inhibitor project, cell-based, HEK293, membrane potential dye, duplicate (AID 434948;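 active = active in primary screen and both duplicates, each dropping signal beyond three positive-control SD with fluorescence still positive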); settings: HEK293 TRPC6, membrane potential dye fluorescence, at 10 µM, stimulated with maximal-effect acetylcholine; stronger effect = higher value
# [11] = molecular target: Short transient receptor potential channel 6 (Mus musculus) (UniProt Q61143); test: activation of mouse TRPC6 channel, confirmation, selectivity assay for TRPC4 activator project, cell-based, HEK293, membrane potential dye, duplicate (AID 434950;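 active = membrane potential signal rise above negative control mean plus 3 SD in both duplicates, also active in the earlier TRPC4 screen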); settings: HEK293 TRPC6, membrane potential fluorescence, at 10 µM; stronger effect = higher value
# [12] = molecular target: Short transient receptor potential channel 6 (Mus musculus) (UniProt Q61143); test: TRPC6 potentiation by TRPC4 potentiator hits, confirmation, selectivity assay for TRPC4 potentiator project, HEK293 cells, membrane potential dye, duplicate (AID 434952;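 active = compound raising the membrane signal above positive-control mean plus 3 SD in both repeats, and a primary screen hit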); settings: HEK293 TRPC6, membrane potential dye fluorescence, at 10 µM, maximal acetylcholine added after compound; stronger effect = higher value
# [13] = molecular target: Short transient receptor potential channel 4 (Mus musculus) (UniProt Q9QUQ5); test: calcium flux activators in TRPC4/5HT1a cells, counter-screen for TRPC4 activator project, cell-based, second counter screen, HEK293 TRPC4/5HT1a, Fluo-4 (AID 434977;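 active = calcium signal rise above buffer-control mean plus 5 SD in both duplicates, and also a hit in the primary screen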); settings: Fluo-4 calcium flux, at 10 µM; stronger effect = higher value
# [14] = calcium flux inhibitors in TRPC4/5HT1a cells, confirmation, counter-screen for TRPC4 inhibitor project, cell-based, second counter screen, HEK293 TRPC4/5HT1a, Fluo-4 (AID 434978;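 active = primary screen active whose calcium signal fell more than 3 SD beyond the full-serotonin control mean in both duplicate plates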;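 note: serotonin given first at submaximal then at maximal dose after compound preincubation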); settings: Fluo-4 calcium flux, at 10 µM, serotonin added to trigger calcium flux; stronger effect = higher value
# [15] = tested on: TRPC4 (mouse), co-expressed with 5HT1a in HEK293; test: calcium flux potentiators in TRPC4/5HT1a cells, confirmation, counter-screen for TRPC4 potentiator project, cell-based, second counter screen, HEK293 TRPC4/5HT1a, Fluo-4 (AID 434979;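 active = signal rise over 3 SD above mean of control wells given weak agonist, in both repeats and first screen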); settings: Fluo-4 calcium flux, at 10 µM, serotonin added at its EC20 dose; stronger effect = higher value
# [16] = calcium flux activation in mu-opioid HEK293 cells, confirmation, counter-screen for TRPC4 activator project, cell-based, HEK293 mu-opioid receptor line (AID 449723;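 active = hit in primary screen, with calcium signal over 5 SD above buffer well mean in both duplicates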;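 note: counter screen cells carry the mu-opioid receptor alone and lack TRPC4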); settings: Fluo-4 calcium fluorescence, at 10 µM; stronger effect = higher value
# [17] = calcium flux enhancement in mu-opioid HEK293 cells, confirmation, counter-screen for TRPC4 allosteric potentiator project, cell-based, HEK293 mu-opioid receptor line (AID 449724;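 active = calcium signal rise more than 3 SD above the low-dose agonist control mean, in both duplicate plates and the primary screen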); settings: Fluo-4 calcium flux, at 10 µM, compound added before EC20 DAMGO stimulus; stronger effect = higher value
# Short transient receptor potential channel 6 (Mus musculus), sequence (Q61143 whole entry, looked up): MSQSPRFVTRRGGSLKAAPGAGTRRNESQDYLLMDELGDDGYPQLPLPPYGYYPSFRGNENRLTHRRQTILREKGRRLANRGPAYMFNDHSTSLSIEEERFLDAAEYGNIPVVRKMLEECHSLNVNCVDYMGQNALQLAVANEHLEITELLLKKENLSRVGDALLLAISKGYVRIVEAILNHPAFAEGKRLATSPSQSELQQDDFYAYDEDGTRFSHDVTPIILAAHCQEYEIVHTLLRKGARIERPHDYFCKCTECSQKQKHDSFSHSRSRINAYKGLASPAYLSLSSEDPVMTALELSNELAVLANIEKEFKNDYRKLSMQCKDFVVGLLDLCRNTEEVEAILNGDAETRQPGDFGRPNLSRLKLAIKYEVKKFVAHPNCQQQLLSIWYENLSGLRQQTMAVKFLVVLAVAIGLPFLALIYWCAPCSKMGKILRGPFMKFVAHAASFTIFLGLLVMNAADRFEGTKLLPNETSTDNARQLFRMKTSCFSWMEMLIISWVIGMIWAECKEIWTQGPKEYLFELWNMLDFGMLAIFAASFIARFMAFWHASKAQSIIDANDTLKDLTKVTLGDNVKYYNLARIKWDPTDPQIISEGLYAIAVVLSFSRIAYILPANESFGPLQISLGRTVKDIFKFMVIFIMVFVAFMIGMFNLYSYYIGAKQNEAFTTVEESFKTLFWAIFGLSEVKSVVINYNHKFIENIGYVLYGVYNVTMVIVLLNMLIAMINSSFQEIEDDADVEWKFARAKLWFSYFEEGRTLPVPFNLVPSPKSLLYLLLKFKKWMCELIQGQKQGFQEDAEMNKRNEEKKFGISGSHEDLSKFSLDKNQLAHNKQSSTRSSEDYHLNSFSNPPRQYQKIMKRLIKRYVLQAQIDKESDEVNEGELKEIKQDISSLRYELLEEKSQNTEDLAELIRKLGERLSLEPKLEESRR
# Short transient receptor potential channel 4 (Mus musculus), sequence (Q9QUQ5 whole entry, looked up): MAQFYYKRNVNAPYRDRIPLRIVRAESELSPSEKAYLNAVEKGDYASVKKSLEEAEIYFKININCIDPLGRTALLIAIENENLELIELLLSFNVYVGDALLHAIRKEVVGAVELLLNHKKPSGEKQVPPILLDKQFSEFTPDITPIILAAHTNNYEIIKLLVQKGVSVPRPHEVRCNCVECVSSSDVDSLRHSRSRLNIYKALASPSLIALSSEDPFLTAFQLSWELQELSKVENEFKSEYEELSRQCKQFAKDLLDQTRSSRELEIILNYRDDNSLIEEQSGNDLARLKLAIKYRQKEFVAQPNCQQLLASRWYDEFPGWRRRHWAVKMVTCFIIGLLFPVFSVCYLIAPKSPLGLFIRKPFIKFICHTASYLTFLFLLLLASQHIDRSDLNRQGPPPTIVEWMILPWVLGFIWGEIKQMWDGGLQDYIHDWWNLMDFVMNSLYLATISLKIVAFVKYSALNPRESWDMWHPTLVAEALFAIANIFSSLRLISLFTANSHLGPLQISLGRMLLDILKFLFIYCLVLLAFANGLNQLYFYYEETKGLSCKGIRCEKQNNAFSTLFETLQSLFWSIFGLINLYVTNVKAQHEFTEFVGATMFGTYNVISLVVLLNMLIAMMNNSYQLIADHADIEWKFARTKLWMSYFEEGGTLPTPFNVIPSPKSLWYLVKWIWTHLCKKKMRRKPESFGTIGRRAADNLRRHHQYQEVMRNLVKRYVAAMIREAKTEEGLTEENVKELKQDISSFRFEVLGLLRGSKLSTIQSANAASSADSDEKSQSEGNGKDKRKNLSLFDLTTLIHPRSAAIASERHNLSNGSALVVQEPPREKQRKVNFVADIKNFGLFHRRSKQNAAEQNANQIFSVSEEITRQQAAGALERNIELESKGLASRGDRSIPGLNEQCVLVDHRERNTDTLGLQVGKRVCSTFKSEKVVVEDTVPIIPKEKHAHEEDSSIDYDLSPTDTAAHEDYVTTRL
SMILES,outcome [1],outcome [2],outcome [3],outcome [4],outcome [5],outcome [6],outcome [7],outcome [8],outcome [9],outcome [10],outcome [11],outcome [12],outcome [13],outcome [14],outcome [15],outcome [16],outcome [17],potentiation [15],potentiation [4],potentiation [3]
CC1(C)CC(=O)C(C=NCCN2CCN(C(=O)CCl)CC2)=C(O)C1,inactive,inactive,inactive,inactive,inactive,inactive,inactive,inactive,inactive,inactive,inactive,inactive,inactive,inactive,inactive,inactive,inactive,–,–,–
COc1ccc(OC)c(NC(=O)COC(=O)Cc2ccc(-c3ccccc3)cc2)c1,inactive,inactive,inactive,inactive,inactive,inactive,inactive,inactive,inactive,inactive,inactive,inactive,inactive,inactive,–,inactive,inactive,31.8% (active),–,–
O=C(CSc1nnc(-c2ccccc2)o1)c1ccc2c(c1)OCCO2,inactive,inactive,inactive,inactive,inactive,inactive,inactive,inactive,inactive,inactive,inactive,inactive,inactive,inactive,inactive,inactive,inactive,–,–,–
Cc1ccccc1OCCNc1cc(N2CCNCC2)ccc1[N+](=O)[O-],inactive,inactive,inactive,inactive,inactive,inactive,inactive,inactive,inactive,inactive,inactive,inactive,inactive,inactive,inactive,inactive,inactive,–,–,–
CCCCN1C(=O)C(=O)N(CC(=O)Nc2cc(OCC)c(N3CCOCC3)cc2OCC)C1=O,inactive,inactive,inactive,inactive,inactive,inactive,inactive,inactive,inactive,inactive,inactive,inactive,inactive,inactive,inactive,inactive,inactive,–,–,–
CC1CCCN(C2=C(NS(=O)(=O)c3ccc(Br)cc3)C(=O)c3ccccc3C2=O)C1 (stereo not given),inactive,inactive,inactive,inactive,inactive,inactive,inactive,inactive,inactive,inactive,inactive,inactive,inactive,inactive,inactive,inactive,inactive,–,–,–
COc1cccc(OCC(=O)NC2CCCCC2)c1,inactive,inactive,inactive,–,inactive,inactive,inactive,inactive,inactive,inactive,inactive,inactive,inactive,inactive,–,inactive,inactive,26.3% (active),41% (active),–
O=C(COc1ccccc1-c1ccccc1)NCc1ccco1,inactive,inactive,inactive,inactive,inactive,inactive,inactive,inactive,inactive,inactive,inactive,inactive,inactive,inactive,inactive,inactive,inactive,–,–,–
COc1ccc(N2CCN(C3CCCCC3NS(=O)(=O)c3ccc(Cl)cc3)CC2)cc1 (stereo not given),inactive,inactive,inactive,inactive,inactive,inactive,inactive,inactive,inactive,inactive,inactive,inactive,inactive,inactive,–,inactive,inactive,10.1% (active),–,–
CNC(=S)NNC(=O)c1cccn(Cc2cccc(C(F)(F)F)c2)c1=O,inactive,inactive,inactive,–,inactive,inactive,inactive,inactive,inactive,inactive,inactive,inactive,inactive,inactive,inactive,inactive,inactive,–,14% (active),–
CC(Oc1ccc(Cl)cc1Cl)C(=O)N(C)c1ccccc1 (stereo not given),inactive,inactive,inactive,inactive,inactive,inactive,inactive,inactive,inactive,inactive,inactive,inactive,inactive,inactive,inactive,inactive,inactive,–,–,–
Cc1ccc(C2N(c3cccc(Cl)c3)C(=O)C3CCCN32)o1 (stereo not given),inactive,inactive,–,–,inactive,inactive,inactive,inactive,inactive,inactive,inactive,inactive,inactive,inactive,–,inactive,inactive,13.4% (active),16% (active),19% (active)
CC(C)CCn1c(Sc2nc3ccccc3o2)nc2c1c(=O)[nH]c(=O)n2C,inactive,inactive,inactive,–,inactive,inactive,inactive,inactive,inactive,inactive,inactive,inactive,inactive,inactive,–,inactive,inactive,45% (active),13% (active),–
O=C(O)CCC(=O)N1CCN(c2nc3ccccc3s2)CC1,inactive,inactive,inactive,–,inactive,inactive,inactive,inactive,inactive,inactive,inactive,inactive,inactive,inactive,–,inactive,inactive,21.2% (active),11% (active),–
C(#Cc1ccccc1)C[N+]1(CC#Cc2cccc3ccccc23)CCCC1,inactive,inactive,inactive,inactive,inactive,inactive,inactive,inactive,inactive,inactive,inactive,inactive,inactive,inactive,inactive,inactive,inactive,–,–,–
